Results from the supplement of paper PMC12632987.
In all, about 2,300 sequences were measured (“median log2 fold change of GCK-ALFA target abundance (FLAG IP / Myc IP barcode read proportion)”: median about 0.095, lowest 2% from about -0.47 on). Shown is part of a subset that was picked to be rich in the lowest values.

B1: LC3A_free_46_2358 (protein)
chain: YKAEIDIDLLHEDKEVLEKAVEEIEKAAREIAEKYGLKVEIEKEFEKLPDGSYYARIRITLEGEDKEKVEEAVNELINEIDKISKKYDVASIISYEIEEK
B2: LC3A_free_8_2524 (protein)
chain: SKQEFANKATEVLDELEEKLRKALEELGASRLDILEAEVLVGSIIAEVISLSDKEPEEQLKAIKEGLKDLVEELEKYKETVKKLADEALKKIEEIKKELE
B3: LC3A_147_445 (protein)
chain: VKVEVTIGVLMKNKPEVGDELVEKLRETAEAAGAEVEVEVEREKIDENTVYLLIKLTLTTETREAAEALANKVIDTVEEFAEKHKDEILGYIISVEISEA
B4: LC3A_127_188 (protein)
chain: EIEKLIKELLKELEKLSELLSSPDFDLEEAEKLAKKILKLAKELEKLDPRFKPLVEDAKELLKIIEEMKNASPAEQEELKEHALMLVEGMEIEALSLELK
B5: LC3A_free_46_2376 (protein)
chain: YKIEIDIYFSAMSKEKAEEMAEEIKKAAEEISKKTGVKIEVEVKIITDENGETWLEVKVTIEGEDKEKALKAATELIDKFDEIAEKHGVSLIISVEEIDE
B6: LC3A_59_2018 (protein)
chain: SEELEALRERLREAVDDIDAFVAIVREGLERFRDDPERVRALLRAAMDVIVEELGMDPEEAEKTLAEMLAIWETEPDKEEAIARVTELVRDTLLLTPIEE
B7: LC3A_free_8_2515 (protein)
chain: MNQEFANKATEILEELEEKLVELLKEKGASELDILEAELLIGSAIAEVISLSDKSPEEILKAIRESLEELVEELEEHREEVKELAEEALKKIEEKKKELE
B8: LC3A_3_1855 (protein)
chain: MEEIIEEALKLLKELGRSEETIEAARKLLEALKERGFEEAAKVLLEELKKLKNVSDEDLLEMFNELLKALEEEDLNEEEAIELIKSEARVLLNAEEIEEL
B9: LC3A_3_1647 (protein)
chain: PEEEVEETVELLREAGHSEETIEAFRETAEALLERGYEEALRVLIEETRELLDLPDEILLAMLEEVLRVIKEEDLSEEEVIEEIRRIARIARSEGEIIEL
B10: LC3A_free_39_2193 (protein)
chain: SAAETEKAKAELLALAAEAGEEAKKLAEEIIKLIGEDLEKLKKLLEALKKAKEAGVDVLEVLKEALELAKELKKQGKSKEEIFEEVLELIEDAINLIPID
B11: LC3A_28_1195 (protein)
chain: SLAEETIKKIREQAKKALEEGDGAVIEVNISKELSDEGIDKILETIKEEAAKLADLESVSIIINVESGVSQENIDKIADTGEEIEEKYPNVTVIIALDED
B12: LC3A_28_898 (protein)
chain: MSALESAEAALAAVRAAVAAGDQAPLVLEVKAPSTEEDTEKLIELLEEIAREASQLTGVTIVIDIDESVSEENQQKLIDKAEELEKKYPNVTVIIALPES
B13: LC3A_28_683 (protein)
chain: SETDESIEKALKKAKEALEKGKPEVIEIKVSGDTTEEELEKILEALEEIAEIANKVPGSAIIIDIDADLPQEFRDKLIDKAEELEEKYPNVTIIFALEER
B14: LC3A_free_0_2122 (protein)
chain: KKTVVEVVVILDESTSKETAEEIYEKLKEKAEELAKEAGAEVESSLSEVDGSYIITIKITLPTDDIDKALELEDKLVETAEEIAKEAGVEATIYSSVYLE
B15: LC3A_3_1412 (protein)
chain: LEERREALLAELRAAGWSEETLAAVEELLEALLARGAEEEAERALELLRAARDLPSERLLEVVEEALRALREEGLSPEEVIALLEELLRVARAEQEIEEL
B16: LC3A_28_1281 (protein)
chain: SEIEEEIERAIKEAKEAKEKGEPAVIEIEVPGDATEEEIEKVIKGLEEIAEILKDIPNQAIVINVDSGVKEEHIDKLVDKAEEIEEKYPNVTVIIALDED
B17: LC3A_3_1385 (protein)
chain: MEEEMEKTLERLREAGHSEETIEAARKALEALIEKGYENSAKTFIELLDELIHLPDELLLELFEDVLELIETEDIDEETLTEKIKEIASVYKNESEIEEL
B18: LC3A_free_26_2139 (protein)
chain: EKFVDIYLIDEAIDALEKAKELAKKIEGIGEKLVKLLEEALKLIEKETLESLEKAIKILKEIKELIEKDKTIDEETKKELLELVTKALEKVEEVVKIMKE
B19: LC3A_3_1411 (protein)
chain: LEERLAATEALLREAGHSEETLAAFRRLVELLLERGAEEEAERVLELVAEAKDISSEDLLAVLEEVIRALEEEGASPEEAVERLEELLRIARAEQEIEEL
B20: LC3A_147_452 (protein)
chain: ATYVITVDVLLRNDPELAERIEEEIKKIGEENGAEVEVEREEIQETPTTTEYFLRVTLKTTDEEKALKALQEVSELLDRTAEEHPESFLGAMISFEKIED
B21: LC3A_28_842 (protein)
chain: SKTEENIKKALAEAKEAAEKGESKVITLKVYKGDTEEEIDKIIETLEEIAEILKDLPNQAIIIEFEEPIDPEHQDKIIDKAEEIEKKYPNITVIIALPEE
B22: LC3A_28_846 (protein)
chain: SKTEEDIEKALKEAKEAAKKGEPAVIELKVYKGDTEEEIEKIIEALEEIAEILKDLPNQAILINFEEVIDEEHQNKILDKAEEIEKKYPNVTVIIALPEE
B23: LC3A_28_844 (protein)
chain: SKTEKDIKEALERAKRAAEEGKSEVITIKVYKGDTEEEINKIIETLEEIAEILKDLPNQAILIDFEEKIDEEHQNKIIDKAEEIEKKYPNITVIIALPEE
B24: LC3A_132_311 (protein)
chain: SEEKYKEIKEELEKKLKEAEKNIKDKEKVEKLLEEIRKLLEEAEEELSPEQVAELYDEVADRLWKLSQKALEAGQEDVALELDAAAIEAASRSLEAEKLI
B25: LC3A_free_46_2418 (protein)
chain: YRGIVEADLLGLTEEQVEEVIERVKEKAKRLEEEYGVKVEVEVEVEKNEDGTYFLRIKVTIEGEDREKVEKAANEVVDLLEKLADEYGAAMIISIEFEEL
B26: LC3A_147_515 (protein)
chain: MYEVDIDILVKREGEEEVLEELEEILEELREEGYEVEVLEKRIEREGDEVFIYVKVLIRAPTPEEAEKAVNRLISRLEELEEKHKDLILGSLISVEKIEP
B27: LC3A_147_484 (protein)
chain: MRVYVDVLVDDEETAEELVRLMEATVEELRAQGIRVELRVEIEEVEPGVYFVEIEVEIEAETEEEEQAAAQRVIDALEAFDEANKDRVLGTLISVEREER
B28: LC3A_132_312 (protein)
chain: MEEKYAEIKARLDALLDEAAANIKDKAKVQALLKEIKALLEEAEKELTPEQVAELYDYVADRLDALSQQALAAGQEDVALDLDAASIEAASRSLEAEKKI
B29: LC3A_free_8_2551 (protein)
chain: NSQEFAEKVSEIIDEAEEKVKKILTENGVDREKRLLLELLFGEIIIEVISLRDKSKEEIAKAAKEGLEEVKEEAESLDEETKAKVNAVIDEAEAKIEALL

Biological target: MAP1LC3A, Q9H492
Assay: median log2 fold change of GCK-ALFA target abundance (FLAG IP / Myc IP barcode read proportion) (log2 ratio); each designed protein is fused to an ALFA-tag nanobody in HEK293 cells to bring the named protein to FLAG-tagged glucokinase (GCK); Myc marks an untargeted standard; higher = target protein stabilised (more abundant)
Details: target protein: 3xFLAG-MCP-GCK-ALFA reporter; HEK293 landing pad (RPLP)
Outline: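 The readout is target abundance, the per-binder median log2 ratio of FLAG to Myc barcode read proportions. It came from HEK293 landing-pad cells carrying a recombined ALFA-nanobody-fused binder library, induced with 2 μg mL^−1 doxycycline and transfected with a plasmid for a FLAG-tagged target and a Myc-tagged standard. After 48 h, lysates were immunoprecipitated with anti-FLAG and anti-Myc, and circular RNA barcodes were reverse transcribed, amplified and sequenced. Each barcode needed a proportion of at least 10^−7 in both replicates and each binder at least 3 barcodes per replicate, a pseudocount of 10^−6 was added, and the replicates were pooled.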

Binder | median log2 fold change
B1 | -0.026
B2 | -0.575
B3 | -0.265
B4 | 0.156
B5 | -0.231
B6 | -0.587
B7 | 0.159
B8 | 0.224
B9 | 0.138
B10 | 0.242
B11 | 0.229
B12 | 0.201
B13 | -0.521
B14 | -0.221
B15 | 0.243
B16 | -0.286
B17 | 0.082
B18 | 0.132
B19 | 0.212
B20 | -0.0647
B21 | -0.297
B22 | -0.293
B23 | -0.471
B24 | 0.256
B25 | 0.196
B26 | -0.205
B27 | -0.559
B28 | 0.361
B29 | -0.172
